In PubChem BioAssay (EPA / NIEHS) one finds outcome data, which are given here for 30 compounds.

The structures appear in SMILES notation. Results filed as inconclusive are left out. The source made the active and inactive calls. How the source made its calls: active means hit-call score of the fitted dose curve at least 0.9, where 1 is the maximum; inconclusive means response in the unintended direction; inactive means score below 0.9.

Cytochrome P450 2C19 (Homo sapiens), sequence (P33261 whole entry, looked up): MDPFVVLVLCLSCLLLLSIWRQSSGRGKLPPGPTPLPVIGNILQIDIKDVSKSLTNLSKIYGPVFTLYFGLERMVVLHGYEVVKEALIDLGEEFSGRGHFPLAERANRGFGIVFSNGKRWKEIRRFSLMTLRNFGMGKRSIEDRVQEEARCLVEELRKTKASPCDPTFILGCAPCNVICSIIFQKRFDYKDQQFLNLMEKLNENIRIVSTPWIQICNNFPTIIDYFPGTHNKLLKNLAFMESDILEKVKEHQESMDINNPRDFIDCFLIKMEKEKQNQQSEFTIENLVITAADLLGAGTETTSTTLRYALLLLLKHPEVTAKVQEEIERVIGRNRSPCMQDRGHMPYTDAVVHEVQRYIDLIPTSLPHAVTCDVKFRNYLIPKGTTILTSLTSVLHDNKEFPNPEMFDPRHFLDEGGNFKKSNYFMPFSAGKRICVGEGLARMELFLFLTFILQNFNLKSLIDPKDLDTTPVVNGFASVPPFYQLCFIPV

Read-out in the test: Cytochrome P450 2C19 (Homo sapiens) (UniProt P33261)
Description: CLD_CYP2C19_48hr: CellzDirect (CLD) Gene Expression Assay for xenobiotic metabolism (CYP2C19) at 48 hours (AID 2283700).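 Further: fitted upward so actives raise CYP2C19 mRNA above the 0.2% DMSO vehicle.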 As to the method:
CLD_48hr is a cell-based, multiplexed-readout assay that uses hepatocyte, a human liver primary cell, with measurements taken at 48 hours after chemical dosing in a 96-well plate.CLD_CYP2C19_48hr is one of 16 assay component(s) measured or calculated from the CLD_48hr assay. It is designed to make measurements of mRNA induction, a form of inducible reporter, as detected with chemiluminescence signals by Quantitative Nuclease Protection Assay (qNPA) technology.Data from the assay component CLD_CYP2C19_48hr was analyzed at the endpoint, CLD_CYP2C19_48hr, in the positive analysis fitting direction relative to DMSO as the negative control and baseline of activity. Using a type of inducible reporter, gain-of-signal activity can be used to understand changes in the reporter gene as they relate to the gene CYP2C19. Furthermore, this assay endpoint can be referred to as a primary readout. To generalize the intended target to other relatable targets, this assay endpoint is annotated to the cyp intended target family, where subfamily is xenobiotic metabolism.
Human hepatocyte cultures were treated daily for two consecutive days with fresh dosing solutions containing appropriate concentrations of the 320 ToxCast chemicals (chemical identities were blinded to CellzDirect and other ToxCast collaborators), vehicle control (0.2% DMSO), and positive control inducers as summarized in Table 1. Due to the large number of treatment groups and chemicals examined, the ToxCast chemicals were divided into two groups (spanning two independent cultures of hepatocytes from separate donor preparations (Hu778: ToxCast plates 1 and 2; Hu776: ToxCast plates 3 and 4). Each preparation of human hepatocyte cultures was treated with respective vehicle control, medium only control, set of six positive controls/reference chemicals for the five hepatic receptor pathways, and a subset of eight of the ToxCast chemicals (indoxacarb, pyrithiobac-sodium, norflurazon, cyhalofop-butyl, methomyl, thiram, acetochlor, and propiconazole). These replicate data, coupled with internal replicates designed within the blinded ToxCast chemical library, provided additional data to evaluate interindividual differences between hepatocyte preparations and their potential impact on chemical profiles.Cell morphology and integrity were evaluated using phase-contrast microscopy as an indicator of hepatocyte cell health (Tyson & Green, 1987). Cultures for each treatment group (i.e., media, vehicle [0.2% DMSO], positive control inducers [multiple concentrations], and the ToxCast chemicals [multiple concentrations]) were observed and cell morphology was assessed relative to vehicle control cultures at each harvest time point (0, 6, 24, or 48 h). […] Images were evaluated at the conclusion of the study to assess changes in cell integrity and account for the effects of chemical exposure on uncharacteristic changes in concentration-dependent gene expression profiles. The results from these determinations of apparent cytotoxicity were annotated (yes/no) alongside the corresponding qNPA data for reference.At the conclusion of each treatment period, hepatocyte cultures (96-well) were washed with 1 volume of HBSS, lysed by addition of 25 ul ArrayPlate lysis buffer (HTG, Tucson, AZ), and 70 ul/well of Denaturation Oil, denatured by incubation at 95C for 10 min, and frozen at approximately -70C until analysis by nuclease protection assay (qNPA) (Roberts et al., 2007). For qNPA analysis, cell lysates were thawed at 50C for approximately 30 min, qNPA probes were added, and samples were incubated at 95C for 10 min to begin the detection process by denaturing the target RNA, dissociating the duplexes and secondary structure hybridization. At the conclusion of the hybridization period, S1 nuclease reagent was added to each sample to digest all nonprotected nucleotides at 50C for 60-90 min. […]
As for `CNC(=O)ON=C(SC)C(=O)N(C)C`, the result was inactive.

As to `CCCCOC(=O)[C@@H](C)Oc1ccc(Oc2ccc(C#N)cc2F)cc1`, the compound was called inactive.

Take `CC(C1CC1)C(O)(Cn1cncn1)c1ccc(Cl)cc1` (stereo not given): the compound was classed as inactive.

On to `COP(=O)(NC(C)=O)SC` (stereo not given), for which the compound was classed as inactive.

With `CCOP(=O)(OCC)Oc1cc(C)nc(C(C)C)n1`, the outcome was inactive.

With `CCOP(=O)(NC(C)C)Oc1ccc(SC)c(C)c1` (stereo not given), the result was inactive.

Turning to `CCCCOC(=O)c1ccccc1C(=O)O`, the compound was classed as inactive.

For `CC(Oc1cccc(Cl)c1)C(=O)O` (stereo not given), the compound was called inactive.

`CCOP(=S)(OCC)Oc1ccc2c(C)c(Cl)c(=O)oc2c1`: the compound was classed as inactive.

In the case of `Cc1nn(-c2cc(NS(C)(=O)=O)c(Cl)cc2Cl)c(=O)n1C(F)F`, the result was inactive.

On to `CC1=NNC(=O)N(/N=C/c2cccnc2)C1`, for which the outcome was inactive.

With `CN(C)NC(=O)CCC(=O)O`, the call was inactive.

As to `CCOP(=S)(OCC)SCCSCC`, the compound was called inactive.

For `CC(=NC#N)N(C)Cc1ccc(Cl)nc1`, the compound was called inactive.

On to `S=C1NCCN1`, for which the compound was classed as inactive.

As to `Cc1ccn2nc(S(=O)(=O)Nc3c(F)cccc3F)nc2n1`, the compound was called inactive.

For the compound `CNC(=O)ON=C(C)SC`, the outcome was inactive.

Turning to `C[N+]1(C)CCCCC1`, the compound was called inactive.

For `CCCOc1nn(C(=O)NS(=O)(=O)c2ccccc2C(=O)OC)c(=O)n1C`, the compound was classed as inactive.

As for `CC1(C(=O)Nc2ccc(O)c(Cl)c2Cl)CCCCC1`, the result was inactive.

For the compound `CNC(=O)Oc1cccc2c1OC(C)(C)O2`, the outcome was inactive.

In the case of `COc1cccc(C(=O)NN(C(=O)c2cc(C)cc(C)c2)C(C)(C)C)c1C`, the result was inactive.

Regarding `CCc1cnc(C2=NC(C)(C(C)C)C(=O)N2)c(C(=O)O)c1` (stereo not given), the outcome was inactive.

For the compound `O=C(O)c1cc(Oc2ccc(C(F)(F)F)cc2Cl)ccc1[N+](=O)[O-]`, the result was inactive.

Consider `CN1COCN(Cc2cnc(Cl)s2)C1=N[N+](=O)[O-]`, for which the result was inactive.

Turning to `COc1cc(OC)nc(Sc2cccc(Cl)c2C(=O)O)n1`, the outcome was inactive.

As for `C=C(C)[C@H]1Cc2c(ccc3c2O[C@@H]2COc4cc(OC)c(OC)cc4[C@@H]2C3=O)O1`, the outcome was inactive.

`COP(=O)(OC)OC(Br)C(Cl)(Cl)Br` (stereo not given): the outcome was inactive.

As for `CC(C)=CC1C(C(=O)OCN2C(=O)C3=C(CCCC3)C2=O)C1(C)C` (stereo not given), the result was inactive.

For the compound `C#CC(C)(C)NC(=O)c1cc(Cl)cc(Cl)c1`, the call was inactive.
